Results on 40 compounds are retold here after PubChem BioAssay (EPA / NIEHS).

As usually defined, the AC50 is the midpoint of the concentration-response curve, whichever way the signal moves.

Records with an inconclusive call do not appear. Active and inactive are the calls of the source. Rule for the calls: active = hit-call score of the fitted dose curve at least 0.9, where 1 is the maximum; inconclusive = response in the unintended direction; inactive = score below 0.9.

The assay can be described thus: TOX21_p53_BLA_p3_viability: Viability Assessment in the Tox21 HCT-116 p53 Agonism Beta-lactamase Assay, Phase 3 (AID 2283593).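 Note: cells exposed to compound for 16 h before reading.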 From the text: TOX21_p53_BLA_p3 is a cell-based, single-readout assay that uses HCT116, a human intestinal cell line, […] in a 1536-well plate.TOX21_p53_BLA_p3_viability is an assay readout measuring cellular ATP content and detected with CellTiter-Glo Luciferase-coupled ATP quantitation.TOX21_p53_BLA_p3_viability used a type of viability reporter where loss-of-signal activity can be used to understand changes in the cell viability. Furthermore, this assay endpoint can be referred to as a secondary readout, because this assay has produced multiple assay endpoints where this one serves a viability function. To generalize the intended target to other relatable targets, this assay endpoint is annotated to the cell cycle intended target family, where the subfamily is cytotoxicity.
Thawing Method: Place 14 mL of pre-warmed thaw medium into a 15 mL of conical tub. Remove the vial of cells to be thawed from liquid nitrogen and thaw rapidly by placing at 37C in a water bath with gentle agitation for 1-2 minutes. Decontaminate the vial by wiping with 70% ethanol before opening in a biological safety cabinet. Transfer the vial contents drop-wise into 14 mL of thaw medium in a sterile 15-mL conical tub. Centrifuge cells at 900 rpm for 4 minutes and resuspend in thaw medium. Transfer contents to the T75 tissue culture flask containing Thaw Medium and place flask in a humidified 37C/5% CO2 incubator. Switch to growth medium at first passage.Propagation Method: Aspirate medium, rinse once in DPBS, add 0.25% Trypsin/EDTA and swirl to coat the cell evenly. Add an equal volume of Growth Medium to inactivate Trypsin after 2-3 minutes incubation at 37C. Centrifuge cells at 900 rpm for 4 minutes and resuspend in growth medium. Cell should be passage or fed at least twice a week.Assay Protocol: Harvest cells from culture in growth medium and resuspend in assay medium. 2.2 Dispense 4000 cells/5 uL/well into 1536-well black/clear bottom plates using a Multidrop dispenser. After the cells were incubated at 37C for 5 hours, 23 nL of compounds dissolved in DMSO were transferred to the assay plate by a PinTool resulting in a 217-fold dilution. Incubate the plates for 16 hours at 37C, 5% CO2. Add 1 uL of 6X LiveBLAzer FRET B/G (CCF4-AM) Substrate Mixture to each well using a BioRAPTR dispenser and incubate the plates at room temperature for 2 hours. Measure fluorescence intensity at 460 and 530 nm emission and 405 nm excitation by an Envision detector. Data is expressed as the ratio of 460nm/530nm emissions. Add 4 uL of Cell-titer Glo to each well using BioRAPTR and incubate the plates at room temperature for […]. For cell viability readout that measures cytotoxicity, 4 ul/well of CellTiter-Glo reagent was added into the assay plates using a Flying Reagent Dispenser. After 30 min incubation at room temperature, the luminescence intensity in the plates was measured using a ViewLux plate reader.
Take `COc1ccc(C)cc1[N+](=O)[O-]`: the result was inactive. The same measure, in the same setting: for `CCCCCCOC(=O)c1cccnc1` the value was “inactive”; for `O=P(O)(O)OP(=O)(O)OP(=O)(O)O`, “inactive”; for `CCCCOCCOC(=O)CCCCCCCCC(=O)OCCOCCCC`, “inactive”. The same measure, in the same setting: for `CN(C)C(=O)Oc1ccc[n+](C)c1` the value was “inactive”.

Consider `O=C(O)/C=C/c1cnc[nH]1`, for which the outcome was inactive.

For `CCCCC/C=C\C/C=C\CCCCCCCC(=O)NC(C)c1ccccc1` (stereo not given), the compound was classed as inactive.

As to `CCN1CCCC1CNC(=O)c1cc(S(N)(=O)=O)ccc1OC` (stereo not given), the compound was called inactive. Still for that read-out and setting: as for `N[C@@H](CSCCCO)C(=O)O`, the entry is “inactive”; as for `CCOC(=O)Nc1ccc2c(c1)N(C(=O)CCN1CCOCC1)c1ccccc1S2`, “inactive”.

`O=C1CC[C@@H](C(=O)N[C@H]2C[C@@H]2c2ccccc2)N1`: the compound was called inactive. Still for that read-out and setting: as for `ONc1ccccc1`, the entry is “inactive”. The same measure, in the same setting: as for `c1ccc2c(c1)ccc1c3ccccc3ccc21`, the entry is “inactive”; as for `CC(=O)Nc1ccc(S(=O)(=O)Nc2cc(C)on2)cc1`, “inactive”. On the same count and under the same terms, for `CC(C)(C)NSc1nc2ccccc2s1` the value was “inactive”; for `CC(=O)Nc1ccc(OCC(O)CNC(C)C)cc1` (stereo not given), “inactive”; for `C=C1C(=O)O[C@H]2[C@H]1CC/C(C)=C/CC[C@@]1(C)O[C@@H]21`, “inactive”. `Cc1c(O)cc2c(c1C)O[C@](C)(CCC[C@H](C)CCC[C@H](C)CCCC(C)C)CC2`: the call was inactive. Same read-out and setting: as for `CN(C)CCC(O)(c1ccccc1)c1ccccc1Cl` (stereo not given), the entry is “inactive”; as for `Cn1cnc2ncnc(N)c21`, “inactive”; as for `C[C@@H](c1ncncc1F)[C@](O)(Cn1cncn1)c1ccc(F)cc1F`, “inactive”. On to `CCOC(=O)Nc1ccc2c(c1)N(C(=O)CN(C)C)c1ccccc1CC2`, for which the outcome was inactive. Same read-out and setting: as for `CC(C)(C)c1nnc(NS(=O)(=O)c2ccccc2)s1`, the entry is “inactive”; as for `Cc1ccc(C(C)(C)c2ccc(C)cc2)cc1`, “inactive”.

For the compound `CC1(C)OC[C@@H](COC(=O)CCc2ccc(OC[C@@H](O)CNCCNC(=O)N3CCOCC3)cc2)O1`, the compound was classed as inactive.

`CC(C(=O)O)c1ccc2c(c1)Cc1cccnc1O2` (stereo not given): the outcome was inactive. Same read-out and setting: for `CC1(C)S[C@@H]2[C@H](NC(=O)[C@@H](NC(=O)N3CCNC3=O)c3ccccc3)C(=O)N2[C@H]1C(=O)O` the value was “inactive”. Still for that read-out and setting: for `C=CCCCCCCCCCCC` the value was “inactive”; for `BrC(Br)C(Br)Br`, “inactive”; for `CC#N`, “inactive”. Still for that read-out and setting: as for `CC[C@@H](N)CO`, the entry is “inactive”. Take `CCCCCCCCCCCCCCCC(=O)O[C@@H]1CC(C)=C(/C=C/C(C)=C/C=C/C(C)=C/C=C/C=C(C)/C=C/C=C(C)/C=C/C2=C(C)C[C@@H](OC(=O)CCCCCCCCCCCCCCC)CC2(C)C)C(C)(C)C1`: the AC50 was 36.2 µM (active). As to `CC(C)c1ccccc1C(C)C`, the outcome was inactive. `CCCCC(=O)O[C@]1(C(=O)CO)CC[C@H]2[C@@H]3CCC4=CC(=O)CC[C@]4(C)[C@H]3[C@@H](O)C[C@@]21C`: the compound was classed as inactive.

For the compound `CC/C(=C(/CC)c1ccc(OP(=O)(O)O)cc1)c1ccc(OP(=O)(O)O)cc1`, the outcome was inactive. Regarding `CC1=C(/C=C/C(C)=C/C=C/C(C)=C/C=C/C=C(C)/C=C/C=C(C)/C=C/C2=C(C)C(=O)CCC2(C)C)C(C)(C)CCC1=O`, the call was inactive.

As to `Nc1cccc2c(=O)[nH][nH]c(=O)c12`, the compound was classed as inactive. Take `C=CC(=O)NC(C)C`: the call was inactive. Still for that read-out and setting: for `CCCCOC(=O)CC#N` the value was “inactive”. The same measure, in the same setting: for `CC(=O)CC(=O)Nc1ccc(S(=O)(=O)O)cc1` the value was “inactive”.
